Data taken from PubChem BioAssay (NCI).
The panel holds about 83,000 compounds, 20% with a hit somewhere; the sample as a whole holds those more often.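 Testing used 96-well plates and a 48-hour single-concentration exposure. Example: -40 means 40% of the starting cells died.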 A number with no mark means an inactive call. Active and inactive are the calls of the source. How the source made its calls: active means growth percent below 10; inactive means the rest.

What was measured:
Test in all cases: NCI-60 one-dose screen, 48 h (100 = growth as untreated, 0 = no growth, -100 = all killed)
Conditions in all cases: 10 µM unless noted
[1] = tested on: DU-145 prostate
[2] = tested on: K-562 leukemia
[3] = tested on: MALME-3M melanoma
[4] = tested on: MDA-MB-231 breast
[5] = tested on: RXF 393 renal
[6] = tested on: SF-268 CNS
[7] = tested on: SF-295 CNS
[8] = tested on: SF-539 CNS
[9] = tested on: UACC-257 melanoma
[10] = tested on: M14 melanoma

**Q.** `COc1ccc(C(=O)/C=C/c2cc3ccccc3n3nnnc23)cc1` was tested. Which growth [1] did it give?
**A.** Its growth is 115%.

**Q.** And the growth [2]?
**A.** Its growth is 91.8%.

**Q.** And the growth [3]?
**A.** The growth was 108%.

**Q.** What about the growth [4] of the same molecule?
**A.** Its growth is 106%.

**Q.** And the growth [5]?
**A.** The growth was 106%.

**Q.** What about the growth [6] of the same molecule?
**A.** Its growth is 108%.

**Q.** And the growth [7]?
**A.** The growth was 102%.

**Q.** What about the growth [8] of the same molecule?
**A.** Its growth is 107%.

**Q.** And the growth [9]?
**A.** Its growth is 114%.

**Q.** And the growth [10]?
**A.** Its growth is 110%.

**Q.** `O=C(c1nnc(Nc2ccccc2Br)o1)c1c[nH]c2ccccc12` was tested. Which growth [1] did it give?
**A.** The growth was 107%.

**Q.** What about the growth [2] of the same molecule?
**A.** Its growth is 112%.

**Q.** What about the growth [3] of the same molecule?
**A.** Its growth is 105%.

**Q.** And the growth [4]?
**A.** The growth was 88.9%.

**Q.** What about the growth [5] of the same molecule?
**A.** Its growth is 125%.

**Q.** And the growth [6]?
**A.** The growth was 105%.

**Q.** And the growth [7]?
**A.** The growth was 108%.

**Q.** What about the growth [8] of the same molecule?
**A.** Its growth is 104%.

**Q.** What about the growth [9] of the same molecule?
**A.** Its growth is 92.6%.

**Q.** And the growth [10]?
**A.** The growth was 92.5%.

**Q.** What does the source list for `O=C(Nc1ccc(NC(=O)c2cc(=O)[nH]c3ccccc23)cc1)Nc1cccc(Cl)c1`?
**A.** growth [1]: 105%; growth [2]: 83.5%; growth [3]: 90%; growth [4]: 78.7%; growth [5]: 95.3%; growth [6]: 65.3%; growth [7]: 95.3%; growth [8]: 84.1%; growth [9]: 98.2%; growth [10]: 93%

**Q.** With `CC(Oc1ccc(C(=O)O)cc1C(F)(F)F)c1ccc(Oc2ccccc2)cn1` (stereo not given) as the molecule, how does the growth [1] read?
**A.** Its growth is 111%.

**Q.** What about the growth [2] of the same molecule?
**A.** The growth was 82.8%.

**Q.** And the growth [3]?
**A.** Its growth is 101%.

**Q.** What about the growth [4] of the same molecule?
**A.** The growth was 101%.

**Q.** What about the growth [5] of the same molecule?
**A.** The growth was 95.8%.

**Q.** And the growth [6]?
**A.** Its growth is 94.6%.

**Q.** What about the growth [7] of the same molecule?
**A.** Its growth is 100%.

**Q.** And the growth [8]?
**A.** The growth was 95.9%.

**Q.** What about the growth [9] of the same molecule?
**A.** Its growth is 97.7%.

**Q.** What about the growth [10] of the same molecule?
**A.** The growth was 103%.

**Q.** How did the growth [1] turn out when `COc1ccc(NC(N)=NCCCOc2ccc(F)cc2)cc1` was run?
**A.** The growth was 48.5%.

**Q.** And the growth [2]?
**A.** The growth was 91.5%.

**Q.** And the growth [3]?
**A.** Its growth is 96.6%.

**Q.** And the growth [4]?
**A.** Its growth is 93.8%.

**Q.** And the growth [5]?
**A.** Its growth is 104%.

**Q.** What about the growth [6] of the same molecule?
**A.** The growth was 77.7%.

**Q.** What about the growth [7] of the same molecule?
**A.** The growth was 70.9%.

**Q.** What about the growth [8] of the same molecule?
**A.** Its growth is 71.7%.

**Q.** And the growth [9]?
**A.** The growth was 25.4%.

**Q.** And the growth [10]?
**A.** Its growth is 69.1%.

**Q.** Which growth [1] does the source give for `CCOC(=O)[C@@H](C)C[C@H](Cc1ccccc1)NC(=O)c1csc([C@@H](C[C@H](C(C)C)N(C)C(=O)[C@@H](NC(=O)[C@H]2C[C@H](O[Si](C)(C)C(C)(C)C)CCN2C)C(C)C)OC(C)=O)n1` here?
**A.** Its growth is -21.4% [9.25 µM] (active).

**Q.** What about the growth [2] of the same molecule?
**A.** Its growth is 3.46% [9.25 µM] (active).

**Q.** And the growth [3]?
**A.** The growth was 18.1% [9.25 µM].

**Q.** And the growth [4]?
**A.** Its growth is -34.7% [9.25 µM] (active).

**Q.** And the growth [5]?
**A.** Its growth is -10.3% [9.25 µM] (active).

**Q.** And the growth [6]?
**A.** Its growth is 4.82% [9.25 µM] (active).

**Q.** What about the growth [7] of the same molecule?
**A.** The growth was -15.6% [9.25 µM] (active).

**Q.** What about the growth [8] of the same molecule?
**A.** Its growth is -49.7% [9.25 µM] (active).

**Q.** What about the growth [9] of the same molecule?
**A.** The growth was 21.3% [9.25 µM].

**Q.** What about the growth [10] of the same molecule?
**A.** Its growth is -42.2% [9.25 µM] (active).

**Q.** For `CCNC(=O)Oc1ccc(/C(=C(\C)c2ccccc2)c2ccc(OCCCN(C)C)cc2)cc1`, which growth [1] is on record?
**A.** The growth was 92.5%.

**Q.** And the growth [2]?
**A.** The growth was 14.4%.

**Q.** What about the growth [3] of the same molecule?
**A.** The growth was 40.9%.

**Q.** What about the growth [4] of the same molecule?
**A.** Its growth is 76.6%.

**Q.** And the growth [5]?
**A.** The growth was 76.1%.

**Q.** And the growth [6]?
**A.** Its growth is 72.1%.

**Q.** What about the growth [7] of the same molecule?
**A.** The growth was 52.4%.

**Q.** And the growth [8]?
**A.** The growth was 65.8%.

**Q.** And the growth [9]?
**A.** Its growth is 3.23% (active).

**Q.** What about the growth [10] of the same molecule?
**A.** Its growth is 19.7%.
